The record followed here is the supplement of paper PMC12632987.

B1: GBRAP_125_2982 (protein)
chain: PTEQELEDLRRFARALGLDEEEAEEAAELARAHSLRGTVYAILAALGEEEAADLVEKLTEEEVARVLRRVAAYLEAHPDATPEEVVALFRELAEEELAKR
B2: GBRAP_139_3718 (protein)
chain: SAAEEKIEKAKEIVEKYKDDLEKLAKELAKLISEVDGETALEIVRAAAEELKDWSWEEWEEFIELLEKELKELGFDEDDVLAIKGEFEAVMAKHLMAKEA
B3: GBRAP_117_2578 (protein)
chain: MEEREEVKRRLRETVREAGKRLEESKSLSPEERRKVEEEVRERIAEAVREALEVLSREEVLDIVEEELLEFDAETYFKIMSFVEEAIEEIREEEEREREE
B4: GBRAP_11_2868 (protein)
chain: KKEKLEELAKLVKEAIEKLEKLLKEGVDNEELRKEIKKLLKEALKLAEKYASPAVAELLKIALEDLEKAEEDPENAKEYVERALAALRVAHGDLLLEIDE
B5: GBRAP_172_4999 (protein)
chain: GTTLLKLNLLGLSKEEAVETAVKAVKETIEKTGNNLVVAVIADDEETVEAVEKAIKKVAKEKGVKVEVVGEAYRSEEDERRVLAAAEAEKINLEYEEEEK
B6: GBRAP_11_2687 (protein)
chain: KKEKLEEGAKLAEELAKLIEELLKEGVDNEKLLKELEKKLKELEKLTKEYADKASQKLTEDIKETWEEMLKDPEKAEEYAKEMLAGARVLAGDYLLEIEE
B7: GBRAP_160_4409 (protein)
chain: SEELKKTAERILEAVKEELELLLELGEIDPEAAAGLLEGTILLEVFEDDSLTEEQEEKLEELAEELAEELRKRLEEEGKMTEEIKEELLKLAKEGLEKII
B8: GBRAP_160_4407 (protein)
chain: SEALKETAERILEAVKDELDLLLELGKIDPKAAAGLLEGTVLLEMFEDDSLTEEQEEKLEELAERLAERLEKLLKEEGEMTEEIRKELLEEAKRGLEEII
B9: GBRAP_160_4408 (protein)
chain: SEELEETAERILEAVEDELELLLELGEVDPEAAAGLLEGTILLEAFEDDSLTEEQEEEIEELAEELAERLERLLKEEGRMTEEIVEELLEEAEEGLEEII
B10: GBRAP_14_3807 (protein)
chain: MEEKKKAITDNTDELKEIVTEILKDAPQEVRDAVLAAIEDFRKTVIENNLNPDEIAELGDELVKKVEEITKDLPADVRARVLAAVRVHTGEIILEVEELE
B11: GBRAP_95_7033 (protein)
chain: EDDKLALESAIEVAVAAAELGDDDAAARALREALELLKKAGKVELDEELLKEAIDVIERVGVKKLPREDVLELLELLLEAAETEEVKELAEKAIERVKKR
B12: GBRAP_160_4426 (protein)
chain: SAKLEKAKKLITEIVEETAEMMEGESAEERIVLVRVAEGEILLELEELGLLTDEIEAVIDETFAAIAAHIAAHPDISQEELRALLKAAEEKIKKQLEKEA
B13: GBRAP_52_6047 (protein)
chain: SEEEIRRLAREAYEAMLAGDEERARALLREIFATKDEEKLEVFLETMVELAREARPEEHDAVARLVELAEEVGREAGIPEEFLDDFEARVFAAMYEAEQR
B14: GBRAP_11_2845 (protein)
chain: KKEKLKEIAEQADKVIALLDELIAAGTDDEELWKKLEEQLKKLQELVEKYLDESEKELAKLAKEELEEAKADPANAEQHLNNAKAFVSTLQGLVLLEIEE
B15: GBRAP_125_3027 (protein)
chain: SMEETAANLAKIARALGFSEGDVAELVANALAHGIKGAMIALALALGDEELADLLERLTEEEVARVVAEAAAEIEANPDLTPEEVKALLLELARRAVAES
B16: GBRAP_35_5514 (protein)
chain: STDDTIAEMLESYIEDLTLAVPELDPETLHTLTLGAAEMARELIEDNKNNKEIVKRIKESLERLLEALEARGLDDPLLREAAERVREVIEYAEEVLKEIE
B17: GBRAP_150_3890 (protein)
chain: SLEELLTIADTALDILELDIESGGKTIDQTLKVVQALVDEAKNFSPELQKLAEEALKKVEEAKKLKEEGGDQKEIDKLLKEAKKKLEELIKLLEKKIKEK
B18: GBRAP_83_6961 (protein)
chain: MIVVAASERPESIRSSIEAAIDLHKNEGKEVEIELFVTRENAPAALEGLKKAIDAGVEAEITLVTREEDREAAEALAAELKAYAAAKGRNTTVTVEVLPA
B19: GBRAP_184_5320 (protein)
chain: KVIHKVIEVETEEEAIEKLEEVKKEAKETGEKYLVVVEIKNATEKKIEAIAEKIKEMKEEGLPIEVIVELLDEVDEELTDFAVEKMEEAGAKVVISLKDE
B20: GBRAP_160_4155 (protein)
chain: SEELKKLIKEIKELADEAIKMMEGETPEQAKTIARVTLGDILLLVEENPAVSEEAEDKIGAIADATEATLKANPDLTVEEVKALVKEARDKVVAILEEEA
B21: GBRAP_160_4153 (protein)
chain: SEEIEKLIKEINEIADEAIKMMEGETPEQAKTIARVALGEMLLLVEENEAVSEETEDKIGEVVDATEATLKANPNLTVEEVKALLNEARDKIVKILKEES
B22: GBRAP_128_3366 (protein)
chain: LDEALLAEIRALVERMITSSVEETAALTREIVARIGTLSLAEQEAAVEIILAALPKLTKEKLEVVADTIRAAAPELDPETQRLLAEVEVEALNLAEELEE
B23: GBRAP_53_6391 (protein)
chain: GEERLEELIEELNRLIEELKTADPETAIKLAREAVELLLELAELGLPEEELVELVRRFAEAARPKPELEPVLVELAKRLAALGREEAAAEVAEALVEELE
B24: GBRAP_35_5625 (protein)
chain: NTNKEIAEATVAVMEDTLLAVDEVPAETFIDTAIKVAKAGIEVAKELKDDKENAKKILEAVKELLEAALKKAEETGAPEEKIKELKELLKEVEELEKKLK
B25: GBRAP_43_5791 (protein)
chain: MEEIVEGALDFARTALETPEITDETKARIVVDAVDFAADEGLLTEEELEELLRLLAESVSLEVAERALEEILKRLKELGAPQSLIDVVEKALEEVKKRRA
B26: GBRAP_160_3991 (protein)
chain: SEEIEKLKEEFKKLFDEMLELAEGESPEERLAVVRVMMGEVILLAEESGVVSDEAEEEIAKIMDELVATVEANPDMSMEELKALVEEALKKIFEVIDKYS
B27: GBRAP_52_5980 (protein)
chain: AEAEARALAEELLALMLAGDREGARALIREIVATKSEAFLELVFAALAELARTATPEERDAIVELALLLEDEALEGGFDEAVVDAGVARVAAAAVAAAAA
B28: GBRAP_14_3765 (protein)
chain: MEEVEKIIDETGKEIAALLAELVPEKAEEFKEAIDEVRKETIARIKETGDALAAAEEGERRLAERIAEITADLPEERRAEALAVVRVLFGQAILEIDEAL
B29: GBRAP_184_5033 (protein)
chain: KVLEKEIKAKNKEELEEKLKKLAEEVKGSKADLIVLLDIENPTKEKVKLAIEGLGAIKKAGYVSSVTIGFENELSEELTDVALETADKEGVKVVLPISDE

In all, about 4,500 sequences were measured (“median log2 fold change of GCK-ALFA target abundance (FLAG IP / Myc IP barcode read proportion)”: median about 0.078, lowest 2% from about -0.6 on). This is one part of a sample in which the lowest values are shown more often than they occur.

In this assay the target is GABARAP, O95166. Briefly: median log2 fold change of GCK-ALFA target abundance (FLAG IP / Myc IP barcode read proportion) (log2 ratio); each designed protein is fused to an ALFA-tag nanobody in HEK293 cells to bring the named protein to FLAG-tagged glucokinase (GCK); Myc marks an untargeted standard; higher = target protein stabilised (more abundant). The following applies: target protein: 3xFLAG-MCP-GCK-ALFA reporter; HEK293 landing pad (RPLP). The essentials: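 An ALFA-nanobody-fused binder library was recombined into HEK293 landing-pad cells and induced with 2 μg mL^−1 doxycycline. Cells were transfected with a plasmid expressing a FLAG-tagged target and a Myc-tagged standard. After 48 h, lysates underwent anti-FLAG and anti-Myc immunoprecipitation, and circular RNA barcodes were reverse transcribed, amplified and sequenced. Target abundance is the per-binder median log2 ratio of FLAG to Myc barcode read proportions. Barcodes needed ≥10^−7 proportion in both replicates, binders ≥3 barcodes per replicate, and a 10^−6 pseudocount was added; the two replicates were pooled.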
Chain of GABARAP, O95166 (O95166 whole entry, the tested form may be a part): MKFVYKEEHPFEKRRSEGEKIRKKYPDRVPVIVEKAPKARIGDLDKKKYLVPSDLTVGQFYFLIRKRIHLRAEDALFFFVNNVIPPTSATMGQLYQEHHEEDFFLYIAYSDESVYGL
Regarding B1, the “median log2 fold change” value is -0.551.

B2: the “median log2 fold change” value stood at 0.0839.

B3: the “median log2 fold change” value amounted to 0.274.

For the molecule B4, the “median log2 fold change” value is 0.0406.

Consider B5, for which the “median log2 fold change” value is 0.15.

Turning to B6, the “median log2 fold change” value is 0.232.

Turning to B7, the “median log2 fold change” value was -0.32.

B8: the “median log2 fold change” value is -0.289.

Turning to B9, the “median log2 fold change” value is -0.872.

In the case of B10, the “median log2 fold change” value worked out at 0.206.

B11: the “median log2 fold change” value is 0.148.

Turning to B12, the “median log2 fold change” value is -0.243.

Turning to B13, the “median log2 fold change” value is 0.204.

As to B14, the “median log2 fold change” value turned out to be 0.0872.

For the molecule B15, the “median log2 fold change” value was 0.134.

On to B16, for which the “median log2 fold change” value was -0.908.

Regarding B17, the “median log2 fold change” value is 0.232.

As to B18, the “median log2 fold change” value was found to be 0.189.

Turning to B19, the “median log2 fold change” value worked out at 0.193.

B20: the “median log2 fold change” value was -0.546.

For B21, the “median log2 fold change” value was -0.642.

Consider B22, for which the “median log2 fold change” value is 0.309.

Turning to B23, the “median log2 fold change” value was found to be 0.2.

For the molecule B24, the “median log2 fold change” value was -0.0947.

As for B25, the “median log2 fold change” value is -0.0499.

With B26, the “median log2 fold change” value was -0.567.

With B27, the “median log2 fold change” value was -0.762.

As to B28, the “median log2 fold change” value was 0.0613.

Regarding B29, the “median log2 fold change” value was -0.000909.
